According to PubChem BioAssay:

assay: small molecules captured by biotinylated probe aFSTL3 – biochemical, small-molecule microarray, fluorescence 635/667, stem cell growth factor project, primary screen (AID 1064); details: higher = more signal;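 further: measures binding of the biotinylated anti-FSTL3 antibody to printed compounds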

Going from `CC(C)=NO[C@H](C)c1cn([C@H](CO)Cc2ccccc2)nn1` to `CO[C@H]1COC(=O)[C@H](C)NC(=O)CC=C[C@@H](C)[C@H](OC)COC(=O)[C@@H](OCc2ccccc2)C=C[C@@H]1C`, the composite z-score falls from -0.125 to -0.628.

Compared with `CCOC(=O)[C@H](CC(C)C)NC(=O)CCC1CC(OC(=O)NCc2cccc3ccccc23)CC2(CCCC(COC(=O)NCCOc3ccccc3)O2)O1` (stereo partly specified), `CCOC(=O)[C@H](CC(C)C)NC(=O)CCC1CC(OC(=O)NCc2cccc3ccccc23)CC2(CCCC(COC(=O)NCCc3ccc(Cl)cc3)O2)O1` (stereo partly specified) is higher in composite z-score: -0.646 for the first, -0.318 for the second.

First: O=C1C[C@@H](O)[C@@H](O)[C@@H]2[C@@H]3C(=O)N(C[C@@H]4CCCO4)C(=O)[C@@H]3CC[C@@H]12
Second: C#CCCCON=C1C[C@@H](O)[C@@H](O)[C@@H]2[C@@H]3C(=O)N(CC)C(=O)[C@@H]3CC[C@@H]12
The composite z-score of the first is lower: -0.58 for the first, -0.572 for the second.

Compared with `CO[C@H]1COC(=O)CC=C[C@@H](C)[C@H](NS(=O)(=O)c2ccc(C)cc2)COC(=O)CCC[C@@H]1C`, `CO[C@H]1COC(=O)CC=C[C@@H](C)[C@H](OC)COC(=O)[C@@H]2CCCN2C(=O)CC=C[C@@H]1C` is lower in composite z-score: -0.366 for the first, -0.479 for the second.

First: CCCNC(=O)OC[C@H]1O[C@H](CCON=C(C)CCN2CCCc3nc(C)c(C)cc32)C=C[C@@H]1Oc1ccc(OC)cc1
Second: COC(=O)[C@H](C)NC(=O)CCC1CC(OC(=O)NCc2ccc3c(c2)OCO3)CC2(CCCC(COC(=O)NCC3CCCCC3)O2)O1 (stereo partly specified)
The composite z-score of the first is higher: -0.0324 for the first, -0.632 for the second.

Work on `CON=C[C@@H](NS(=O)(=O)c1ccc(C)cc1)[C@H](C)C=CCC(=O)OC` yielded a composite z-score of -0.303.
